Values joined by “and” are separate entries in the source; they are usually repeats but may differ in a detail not shown here. Equal entries are not always repeated. Inconclusive results are not listed. Active and inactive are the calls of the source. Calls come from the whole dose curve; as a rule, active = well fitted cell-killing curve with a large enough effect; inconclusive = small, poorly fitted or top-dose-only effect; inactive = flat fitted curve, though single readings scatter.
Assay: Cellular viability qHTS for adrenocortical cancer (ACC) cell line NCI-H295R (AID 1963990); note: nearly all actives have a fitted effect of over 60% in size
Conditions: CellTiter-Glo ATP luminescence, 48 h; series mostly up to 46.1 µM; activity change, negative = viability loss: at the top concentration
From the text: PI: Naris Nilubol, MD Surgical Oncology Program, National Cancer Institute (NCI) National Institute of Health (NIH), Bethesda, Maryland Adrenocortical cancer (ACC) is a rare malignancy with poor survival outcomes and few treatment options. Currently, mitotane is the only FDA-approved therapy for ACC. Although adjuvant radiation therapy is rarely utilized, it has the potential to improve survival in select cases. Through a quantitative high-throughput drug screen (qHTS), we identified auranofin (AF), a thioredoxin reductase (TXNRD) inhibitor, as a promising candidate drug. This study aims to evaluate whether AF can enhance the efficacy of radiation therapy in the treatment of ACC. Two human ACC cell lines, SW-13 and NCI-H295R, were screened using the National Center for Advancing Translational Sciences (NCATS) Pharmaceutical Collection (NPC) and the Mechanism Interrogation PlatE (MIPE) library (~4,991 compounds). CellTiter-Glo (Cat # G7570, Promega, Madison, WI) was utilized to measure cell viability. Described herein are the results of the corresponding viability assay.
PROTOCOL TABLE (as described by Inglese J, Shamu CE and Guy RK. 2007) SEQUENCE No. (e.g., 1, 2, 3, etc.); […] (e.g., Cells, Incubation, Reagent, etc.); VALUE; DESCRIPTION. 1; Cells; 5 uL; white, solid-bottom, 1536-well tissue-culture treated plates. 2; Time; overnight culture at 37C with 5% CO2. 3; Compounds and control; 23 nL; Kalypsis pin tool (Wako USA) equipped with a 1536-well pin head to transfer to the assay plates. 4; Time; 48 hours; 37C with 5% CO2. 5; Reagent; 4 uL; CellTiter-Glo luminescent substrate mix. 6; Time; 20 min at room temperature. 7; Detection; Luminescence; ViewLux plate reader NOTES (numbers refer to Sequence numbers above) 1. NCI-H295R cells were harvested from a T175 flask and resuspended in ITS-supplemented DMEM serum-free medium at a concentration of 300 000 cells/mL. Then 5 uL of resuspended cells were dispensed into each well of white, solid-bottom, 1536-well tissue-culture-treated plates using a multidrop combi dispenser. The plates were covered with stainless steel gasket lids. 2-3. The plates were cultured overnight at 37C with 5% CO2. Twenty-three nL of compounds (eight selected concentrations from the NPC / MIPE) or positive control (10 mM stock of bortezomib) in DMSO was transferred to each well of the assay plate using a pin tool (Kalypsys, San Diego, CA, USA). The final concentration of the compounds in the 5 uL assay volume ranged from 0.5 nM to 46 uM. 4-6. After 48 hours of incubation at 37C and 5% CO2, 4 uL of CellTilter-Glo luminescent substrate mix (Promega, Madison, WI, USA) was added to each well. Then the plates were incubated for 20 minutes at room temperature. 7. After incubation, luminescence was measured using a ViewLux plate reader (PerkinElmer, Waltham, MA, USA) with a clear filter was used to measure the number of metabolically competent cells. To determine compound activity in the qHTS assay, the titration-response data for each sample was plotted and modeled by a four-parameter logistic fit yielding IC50 and efficacy (maximal response) values. Raw plate reads for each titration point were normalized relative to positive control ([…], 100% inhibition) and DMSO-only wells (basal, 0%). REFERENCES: Inglese J, Shamu CE and Guy RK, Reporting data from high throughput screening of small molecule libraries, Nature Chemical Biology, 2007, 3(8): 438-441. doi.org/10.1038/nchembio0807-438.

SMILES	activity change, negative = viability loss	Potency
CC(C)(C)c1nnc(NS(=O)(=O)c2ccccc2)s1	6.87% (inactive)	–
C/C(=C(\CCO)SS/C(CCO)=C(\C)N(C=O)Cc1cnc(C)nc1N)N(C=O)Cc1cnc(C)nc1N	0.0181% (inactive)	–
CC(=O)NC(Cc1ccccc1)C(=O)O (stereo not given)	-9.31% (inactive)	–
C[C@H](N)[C@H](O)c1cccc(O)c1	9.26% (inactive)	–
CNCc1ccc(-c2[nH]c3cc(F)cc4c3c2CCNC4=O)cc1	-24.8% (inactive)	–
CC(C)Nc1cccnc1N1CCN(C(=O)c2cc3cc(NS(C)(=O)=O)ccc3[nH]2)CC1	-2.37% (inactive)	–
NCCNCCNCCNCCN	1% [at 9.17 µM] (inactive)	–
CC(C)(C)NC[C@H](O)COc1nsnc1N1CCOCC1	-6.23% (inactive)	–
O=C(Nc1cc(Cl)cc2c1[nH]c1cnccc12)c1cccnc1	11.4% [at 20 µM] (inactive)	–
CC(=O)Oc1ccccc1C(=O)O	–	inactive
O=C(/C=C/C#Cc1cccc(NS(=O)(=O)c2ccccc2)c1)NO	–	3.19 µM (active)
Nc1cccc(-c2cc3c(Oc4cccc(O)c4)ncnc3[nH]2)c1	–	8.91 µM (active)
O=C(NCC1CCCCN1)c1cc(OCC(F)(F)F)ccc1OCC(F)(F)F (stereo not given)	-7.86% (inactive)	–
CCCCCCCCCCCCc1ccc(S(=O)(=O)Nc2nncs2)cc1	0.947% (inactive)	–
Cn1cc(-c2nc(N[C@@H]3CCCC[C@@H]3N)c(F)c3c2C(=O)NC3)cn1	0.124% [at 3.81 µM] (inactive)	–
CC[N+](CC)(CC)CCOC(=O)C(C1CCCC1)C1CCCC1	-3.84% (inactive)	–
O=C(Oc1ccccc1C(=O)O)c1ccccc1O	4.79% (inactive)	–
CN(C)Cc1ccc(S(=O)(=O)n2ccc(/C=C/C(=O)NO)c2)cc1	–	3.16 µM (active)
CN1Cc2cc(C(=O)N3CCC(C4CCNCC4)CC3)ccc2NC(CC(=O)O)C1=O (stereo not given)	-7.56% (inactive)	–
Cc1cccc(-c2nn(C(=S)Nc3ccccc3)cc2-c2ccnc3ccccc23)n1	-17.4% (inactive)	–

SMILES	activity change, negative = viability loss	Potency
CCC(=O)O[C@]1(C(=O)COC)[C@@H](C)C[C@H]2[C@@H]3CCC4=CC(=O)C=C[C@]4(C)C3(F)[C@@H](O)C[C@@]21C (stereo not given in full)	-20.6% (inactive)	–
Cc1cc(NS(=O)(=O)c2ccc(N)cc2)no1	-26.9% (inactive)	–
C=CC(=O)N1CCc2ccc(-n3c(=O)ccc4cnc5ccc(-c6cnn(C)c6)cc5c43)cc21	–	0.506 µM (active)
CC(=O)Oc1ccc(C)cc1	-9.29% (inactive)	–
O=C(O)[C@H](Cc1c[nH]c2ccccc12)N1C(=O)c2ccccc2C1=O	-1.81% (inactive)	–
CS(=O)(=O)c1ccc(-c2nnc(/C=C/c3nnc(-c4ccc(C#N)cc4)o3)n2-c2ccccc2Cl)nc1	-28.2% (inactive)	–
O=C(NC1CCOCC1)c1ccc(-c2cc(-c3cn[nH]c3-c3ccccn3)ccn2)cc1	-2.45% (inactive)	–
Cc1nc(-c2ccc(Cl)cc2)oc1COC(C)(C)C(=O)O	-0.993% (inactive)	–
CCOC(=O)C1=C[C@@H](OC(CC)CC)[C@H](NC(C)=O)[C@@H](N)C1	-21.7% (inactive)	–
CC(=O)OCC(=O)[C@@]12OC(C)(C)O[C@@H]1C[C@H]1[C@@H]3C[C@H](F)C4=CC(=O)C=C[C@]4(C)[C@@]3(F)[C@@H](O)C[C@@]12C	–	inactive
OC[C@H]1O[C@@H](O[C@@H]2[C@@H](CO)O[C@](O)(CO)[C@H]2O)[C@H](O)[C@@H](O)[C@H]1O	–	inactive
S=c1nc[nH]c2nc[nH]c12	–	2.06 µM (active) and 4.47 µM (active)
CN1CCN(c2ccc(-c3cccc(CN4CCOCC4)c3)cc2NC(=O)c2c[nH]c(=O)cc2C(F)(F)F)CC1	0.341% [at 20 µM] (inactive)	–
CCN1CCN(c2cc3c(cc2F)c(=O)c(C(=O)O)cn3C2CC2)CC1	-13.6% (inactive)	–
C=CCn1c(=O)n([C@@H]2O[C@H](CO)[C@@H](O)[C@H]2O)c2nc(N)[nH]c(=O)c21	-9.07% (inactive)	–
CCN1CCN(Cc2ccc(NC(=O)c3ccc(C)c(NC(=O)c4cncc(-c5cccs5)c4)c3)cc2C(F)(F)F)CC1	–	2.51 µM (active)
Cc1cnc(C(=O)O)c[n+]1[O-]	-26.6% (inactive)	–
O=c1c(O)c(-c2ccc(O)c(O)c2)oc2cc(O)cc(O)c12	5.34% (inactive)	–
CCOc1ccccc1O[C@H](c1ccccc1)[C@H]1CNCCO1	-28.5% (inactive)	–
O=C(O)COC(=O)Cc1ccccc1Nc1c(Cl)cccc1Cl	-26% (inactive)	–

Reference: PubChem BioAssay (NCATS)
